Where a name gives a salt, the structure may show the parent alone.

This assay has as its system DU145. The assay is described as follows: Euclidean distance of Cell Painting phenotypic profile (signed KS, 77 features) to DMSO centroid (dimensionless distance); 5 or 10 uM (library dependent); higher = stronger phenotypic change vs DMSO (phenoactivity). As to conditions: 48 h. The method, boiled down:
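Library compounds were applied at 10 or 5 uM, depending on the library, with 0.1% DMSO final, for 48 h to five cancer lines and a healthy fibroblast line. After staining, cells were imaged confocally at 20X across 9 fields per well, and Harmony extracted 77 features, each scored as a signed Kolmogorov-Smirnov statistic against vehicle wells on the same plate. Phenoactivity is the Euclidean distance between each profile and the median vehicle profile, with profiles first plate-position corrected, correlation-weighted and averaged over replicates at the top dose.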
As for `CN(C)CCCOc1nn(Cc2ccccc2)c2ccccc12` [Benzydamine HCl], the Euclidean distance stood at 1.75.
The figure for `CC(=O)NCCCS(=O)(=O)O` [Acamprosate Calcium] is 0.781; for `CNC(=O)c1cc(Oc2ccc(NC(=O)Nc3ccc(Cl)c(C(F)(F)F)c3)cc2)ccn1` [Sorafenib] it is 1.74; for `C#Cc1cccc(Nc2ncnc3cc4c(cc23)OCCOCCOCCO4)c1` [Icotinib] it is 1.62.
For the compound `Cc1cc([C@@H](C)Nc2ccccc2C(=O)O)c2nc(N3CCOCC3)cc(=O)n2c1`, the Euclidean distance was 1.52.
In turn, `CO/N=C(\C(=O)N[C@@H]1C(=O)N2C(C(=O)OCOC(=O)C(C)(C)C)=C(/C=C\c3scnc3C)CS[C@H]12)c1csc(N)n1` [Cefditoren Pivoxil] gave an Euclidean distance of 1.67.
For the compound `CC[C@@H](C)Nc1cc(C(=O)N[C@H]2C[C@H]3CC[C@@H](C2)N3c2ccc(C(=O)C3CC3)cn2)c(C)cc1C(N)=O`, the Euclidean distance stood at 3.17.
Compound `CC(C)NCC(O)COc1ccc(CCOCC2CC2)cc1` (stereo not given) [Betaxolol] yielded an Euclidean distance of 0.799.
For the compound `COc1cc2c(cc1OC)[C@@H](Cc1cc(OC)c(OC)c(OC)c1)[N+](C)(CCCOC(=O)CC/C=C/CCC(=O)OCCC[N+]1(C)CCc3cc(OC)c(OC)cc3[C@H]1Cc1cc(OC)c(OC)c(OC)c1)CC2` (stereo not given in full) [Mivacurium chloride], the Euclidean distance stood at 0.929.
As for `O=C(CCc1ccc(O)cc1)c1c(O)cc(O)cc1O[C@@H]1O[C@H](CO)[C@@H](O)[C@H](O)[C@H]1O` [Phlorizin], the figure is 0.673.
The compound `Nc1nc2c(ncn2COCCO)c(=O)[nH]1` [Aciclovir] came in with an Euclidean distance of 1.08.
Compound `CCCCC(O)c1ccccc1` (stereo not given) [Fenipentol] registered an Euclidean distance of 1.43.
As for `COc1ccc(CCc2nc3cc(-c4c(C)noc4C)ccc3n2C[C@H](C)N2CCOCC2)cc1Cl`, the figure is 0.967.
Compound `CCCC(=O)Nc1ccc(OCC(O)CNC(C)C)c(C(C)=O)c1` (stereo not given) [Acebutolol HCl] yielded an Euclidean distance of 1.23.
The figure for `CCn1c(N)c(C(=O)NC)c(=O)c2ccc(C#CC(C)(O)COC)nc21` (stereo not given) is 0.681.
As for `Cc1onc(-c2c(F)cccc2Cl)c1C(=O)N[C@@H]1C(=O)N2[C@@H]1SC(C)(C)[C@@H]2C(=O)O` [Flucloxacillin sodium], the figure is 1.17; as for `CCCC(=O)O[C@]1(C(=O)COC(C)=O)CC[C@H]2[C@@H]3C[C@H](F)C4=CC(=O)C=C[C@]4(C)[C@@]3(F)[C@@H](O)C[C@@]21C` [Difluprednate], 2.59; as for `C=CC(=O)N1CCC([C@@H]2CCNc3c(C(N)=O)c(-c4ccc(Oc5ccccc5)cc4)nn32)CC1` [Zanubrutinib (BGB-3111)], 2.15.
The figure for `Cc1cccc(Nc2ccccc2C(=O)O)c1C` [Mefenamic Acid] is 0.8; for `CN1CCN(c2cc3c(cc2F)c(=O)c(C(=O)O)cn3-c2ccc(F)cc2)CC1` [Difloxacin hydrochloride] it is 0.906.
Compound `COc1cc(OC)c(C(=O)CCCN2CCCC2)c(OC)c1` [Buflomedil HCl] showed an Euclidean distance of 0.962.
In turn, `O=c1c(O)c(-c2ccc(O)cc2)oc2cc(O)cc(O)c12` [Kaempferol] had an Euclidean distance of 0.883.
`O=C(O)[C@H](O)Cc1ccc(O)c(O)c1` [Danshensu] had an Euclidean distance of 0.736.
On to `CC(C)Cn1cnc2c(N)nc3ccccc3c21` [Imiquimod], for which the Euclidean distance was determined as 0.652.
Take `CN(C)CCC(c1ccc(Br)cc1)c1ccccn1` (stereo not given) [Brompheniramine hydrogen maleate]: the Euclidean distance stood at 1.13.
`CC1=C(/C=C/C(C)=C/C=C/C(C)=C/C(=O)Nc2ccc(O)cc2)C(C)(C)CCC1` [Fenretinide] displayed an Euclidean distance of 1.92.
Compound `CC(=O)OCC(=O)[C@H]1CC[C@H]2[C@@H]3CCC4=CC(=O)CC[C@]4(C)[C@H]3CC[C@]12C` [Deoxycorticosterone acetate] returned an Euclidean distance of 0.854.
`CCCCc1oc2ccccc2c1C(=O)c1cc(I)c(OCCN(CC)CC)c(I)c1` [Amiodarone HCl] had an Euclidean distance of 2.02.
The compound `Cc1cc(C#N)cc(C)c1Oc1nc(Nc2ccc(C#N)cc2)nc(N)c1Br` [Etravirine (TMC125)] returned an Euclidean distance of 1.7.
The figure for `Cc1c(C(=O)NN2CCCCC2)nn(-c2ccc(Cl)cc2Cl)c1-c1ccc(I)cc1` is 0.842.
`OC(c1cc(C(F)(F)F)nc2c(C(F)(F)F)cccc12)C1CCCCN1` (stereo not given) [Mefloquine HCl]: the Euclidean distance amounted to 1.85.
In turn, `Nc1ccn([C@@H]2O[C@H](CO)[C@@H](O)[C@@H]2O)c(=O)n1` [Cytarabine] showed an Euclidean distance of 2.54.
Turning to `Cc1cc(O)c(C(=O)N[C@@H](C(=O)N[C@@H]2C(=O)N3C(C(=O)O)=C(CSc4nnnn4C)CS[C@H]23)c2ccc(O)cc2)cn1` [Cefpiramide sodium], the Euclidean distance came to 1.94.
Consider `CC/C(=C(\c1ccc(O)cc1)c1ccc(OCCNC)cc1)c1ccccc1` [Endoxifen HCl], for which the Euclidean distance is 2.59.
As to `CNC[C@H](O)c1cccc(O)c1` [Phenylephrine HCl], the Euclidean distance turned out to be 0.788.
`COc1cc2c(cc1OC)C(=O)C(CC1CCN(Cc3ccccc3)CC1)C2` (stereo not given) [Donepezil] gave an Euclidean distance of 0.73.
As for `COc1ccc(-c2nc(N3CCOCC3)c3sc(CN(C)c4ncc(C(=O)NO)cn4)cc3n2)cn1`, the figure is 4.25.
The compound `CCCc1nc(C(C)(C)O)c(C(=O)O)n1Cc1ccc(-c2ccccc2-c2nnn[nH]2)cc1` [Olmesartan] gave an Euclidean distance of 1.57.
`O=C1C[C@@H](c2ccc(O)cc2)Oc2cc(O)cc(O)c21` [Naringenin] returned an Euclidean distance of 0.744.
As for `CC[C@@]1(O)C(=O)OCc2c1cc1n(c2=O)Cc2cc3c(CN(C)C)c(O)ccc3nc2-1` [Topotecan], the figure is 3.94.
